Data from PubChem BioAssay (NCI).
Compounds without any hit were thinned out: in the full panel of roughly 79,000, 15% have a hit. Unmarked numbers belong to inactive results. Activity calls are given as the source filed them. No stated cut-off is given here; in the data, active means growth inhibition above about 70%; inactive means the rest.

How the values were obtained:
[1] = NCI Yeast Anticancer Drug Screen. Data for the rad50 strain (AID 155);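 further: 0% = growth of vehicle-only cultures of the same strain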; settings: S. cerevisiae rad50 strain growth inhibition; at 50.0 µM; stronger effect = higher value
Procedure, shortened: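 A DNA repair-deficient yeast mutant serves as the test organism; compound-induced growth inhibition is calculated against vehicle-treated cells.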

[2] = NCI Yeast Anticancer Drug Screen. Data for the mec2-1 strain (AID 157); settings: S. cerevisiae mec2-1 strain, at 50.0 µM, stronger effect = higher value
Procedure, shortened: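 Yeast mec2-1 mutant treated with compound. Readout: growth inhibition vs vehicle controls.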

[3] = NCI Yeast Anticancer Drug Screen. Data for the sgs1 mgt1 strain (AID 161);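 further: 0% = growth of cultures given vehicle only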; settings: S. cerevisiae sgs1 mgt1 strain, at 50.0 µM, stronger effect = higher value
Procedure, shortened: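 Genetically altered yeast, compound exposure, growth inhibition relative to vehicle.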

[4] = NCI Yeast Anticancer Drug Screen. Data for the cln2 rad14 strain (AID 165);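 further: 0% = growth equal to vehicle treated cultures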; settings: S. cerevisiae cln2 rad14 strain, at 50.0 µM, stronger effect = higher value
Procedure, shortened: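 cln2 rad14 yeast strain; compound exposure; growth inhibition read vs vehicle controls.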

[5] = NCI Yeast Anticancer Drug Screen. Data for the bub3 strain (AID 167); settings: S. cerevisiae bub3 mutant strain, at 50.0 µM, stronger effect = higher value
Procedure, shortened: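 Inhibition values come from growth of compound-treated mutant yeast normalised to vehicle-treated controls.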

[6] = NCI Yeast Anticancer Drug Screen. Data for the mlh1 rad18 strain (AID 175); settings: S. cerevisiae mlh1 rad18 strain growth inhibition; at 50.0 µM; stronger effect = higher value
Procedure, shortened: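 Yeast w/ defined DNA-repair lesions; compound exposure; growth vs vehicle controls → % inhibition.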

## CCCCN1C(=O)CC(=O)N(c2ccccc2)C1=O
[1]
  growth inhibition: -8.55%
[2]
  growth inhibition: -28%
[3]
  growth inhibition: -3.8%
[4]
  growth inhibition: 14.3%
[5]
  growth inhibition: -14.4%
[6]
  growth inhibition: -4.35%

## NNC(=S)N/N=C(\C(=O)Nc1cccc(O)c1)C1C(=O)NC(=S)NC1=O
[1]
  growth inhibition: -6.65%
[2]
  growth inhibition: -10.6%
[3]
  growth inhibition: -13.7%
[4]
  growth inhibition: -0.05%
[5]
  growth inhibition: 2.55%
[6]
  growth inhibition: -17.9%

## C#CC1(OC(C)=O)CCC2C3CCC4=CC(=O)CCC4(C)C3CCC21C (configuration not stated)
[1]
  growth inhibition: 32%
[2]
  growth inhibition: 6.1%
[3]
  growth inhibition: 4.4%
[4]
  growth inhibition: -11.2%
[5]
  growth inhibition: -8.8%
[6]
  growth inhibition: 19.7%

## O=C(COc1ccc(Cl)c(Cl)c1)Nc1ccc[n+](CC(=O)Nc2ccc(S(=O)(=O)F)cc2)c1
[1]
  growth inhibition: 32.4%
[2]
  growth inhibition: 41.4%
[3]
  growth inhibition: 32.5%
[4]
  growth inhibition: 96.7% (active)
[5]
  growth inhibition: 45%
[6]
  growth inhibition: 22.1%

## COP1(=S)OCC2OC(n3cc(C)c(=O)[nH]c3=O)CC2O1 (configuration not stated)
[1]
  growth inhibition: 0.55%
[2]
  growth inhibition: -17.2%
[3]
  growth inhibition: -12.8%
[4]
  growth inhibition: -9.1%
[5]
  growth inhibition: 23.1%
[6]
  growth inhibition: -9.25%

## O=C(Nc1c(O)[nH]c(=S)[nH]c1=O)c1ccco1
[1]
  growth inhibition: -24.1%
[2]
  growth inhibition: -4.8%
[3]
  growth inhibition: -10.8%
[4]
  growth inhibition: -4.35%
[5]
  growth inhibition: -13.2%
[6]
  growth inhibition: -16%

## O=[N+]([O-])c1ccc(N2CC2)c([N+](=O)[O-])c1
[1]
  growth inhibition: 1.85%
[2]
  growth inhibition: -1.95%
[3]
  growth inhibition: 10.5%
[4]
  growth inhibition: 20%
[5]
  growth inhibition: -0.95%
[6]
  growth inhibition: 5.45%

## OC(c1ccccc1)C(c1ccccc1)N1CCOCC1 (configuration not stated)
[1]
  growth inhibition: -8.45%
[2]
  growth inhibition: 4.1%
[3]
  growth inhibition: -1.3%
[4]
  growth inhibition: 1.65%
[5]
  growth inhibition: 7.9%
[6]
  growth inhibition: 9.75%

## O=C(Cl)C(Br)Cc1ccccc1 (configuration not stated)
[1]
  growth inhibition: 11.9%
[2]
  growth inhibition: -19.4%
[3]
  growth inhibition: 0.95%
[4]
  growth inhibition: 7%
[5]
  growth inhibition: 28.6%
[6]
  growth inhibition: 2.1%

## CCOC(OCC)c1ccccc1.[C-]#[O+].[C-]#[O+].[C-]#[O+].[Cr]
[1]
  growth inhibition: 25.1%
[2]
  growth inhibition: 21.4%
[3]
  growth inhibition: 33%
[4]
  growth inhibition: 13.9%
[5]
  growth inhibition: 32.7%
[6]
  growth inhibition: 8.8%

## Oc1cccc(/C=N\NC(=S)NC2CN3CCC2CC3)c1 (configuration not stated)
[1]
  growth inhibition: 2.85%
[2]
  growth inhibition: -5.9%
[3]
  growth inhibition: -5.85%
[4]
  growth inhibition: -4.45%
[5]
  growth inhibition: 7.1%
[6]
  growth inhibition: -12.8%

## Cc1c2ccncc2c(C)c2c1[nH]c1ccccc12
[1]
  growth inhibition: 91.2% (active)
[2]
  growth inhibition: 89.5% (active)
[3]
  growth inhibition: 90.5% (active)
[4]
  growth inhibition: 84.9% (active)
[5]
  growth inhibition: 89.6% (active)
[6]
  growth inhibition: 90.7% (active)

## CC(C)C1(Cc2ccccc2)C(=O)NC(=S)NC1=O
[1]
  growth inhibition: -2.05%
[2]
  growth inhibition: -0.8%
[3]
  growth inhibition: 9.3%
[4]
  growth inhibition: -2.85%
[5]
  growth inhibition: -14.2%
[6]
  growth inhibition: -2.7%

## CC[CH2][Sn]([Br])([CH2]CC(=O)OC)[CH2]CC(=O)OC
[1]
  growth inhibition: 16.5%
[2]
  growth inhibition: 4.2%
[3]
  growth inhibition: 50.1%
[4]
  growth inhibition: -19.9%
[5]
  growth inhibition: 9.85%
[6]
  growth inhibition: 12.1%

## CCC(O)C[As](=O)(O)c1ccccc1OC (configuration not stated)
[1]
  growth inhibition: 5.75%
[2]
  growth inhibition: 20.2%
[3]
  growth inhibition: 2%
[4]
  growth inhibition: -1.6%
[5]
  growth inhibition: 18.1%
[6]
  growth inhibition: -1.65%

## CN(C)c1ccc(NP(=O)(Nc2ccc(N(C)C)cc2)N(CCCl)CCCl)cc1
[5]
  growth inhibition: 12.2%

## C(=NCCN=CC1CCCC[N-]1)C1CCCC[N-]1.[Cu+2].[O-][Cl+3]([O-])([O-])O (configuration not stated)
[5]
  growth inhibition: 69.5%

## C/C=C1/CN2CCC1CC2C(O)c1ccnc2ccc(OCCO)cc12 (configuration not stated)
[1]
  growth inhibition: -8.4%
[2]
  growth inhibition: -13.2%
[3]
  growth inhibition: -2.35%
[5]
  growth inhibition: -24.6%
[6]
  growth inhibition: 24.9%

## COc1cccc(C2CC(=O)c3cccn32)c1 (configuration not stated)
[1]
  growth inhibition: 11.3%
[2]
  growth inhibition: 1.65%
[3]
  growth inhibition: -4.7%
[5]
  growth inhibition: -5.25%
[6]
  growth inhibition: -17.2%

## C=C1CC2C3CC=C4CC(OC(C)=O)CCC4(C)C3CCC2(C)C1=O (configuration not stated)
[1]
  growth inhibition: 31.7%
[2]
  growth inhibition: 13.8%
[3]
  growth inhibition: 6.15%
[5]
  growth inhibition: 15.8%
[6]
  growth inhibition: 15.7%

## CCCCOCCOP(=O)(OCCOCCCC)OCCOCCCC
[1]
  growth inhibition: 7.85%
[2]
  growth inhibition: -15.2%
[3]
  growth inhibition: 2%
[5]
  growth inhibition: -39%
[6]
  growth inhibition: -28.4%

## Cc1nc2ccccc2c(=O)n1-c1ccccc1F
[1]
  growth inhibition: -10.6%
[2]
  growth inhibition: -30.2%
[3]
  growth inhibition: -19.8%
[5]
  growth inhibition: -20.9%
[6]
  growth inhibition: -29.8%

## CCN(CC)c1cccc(OC(=O)NC)c1
[1]
  growth inhibition: 0.55%
[2]
  growth inhibition: -0.25%
[3]
  growth inhibition: -4.6%
[5]
  growth inhibition: 3.5%
[6]
  growth inhibition: -10%

## CP(C)(=S)P(C)(C)=S
[1]
  growth inhibition: 10.8%
[2]
  growth inhibition: 6.05%
[3]
  growth inhibition: 14.6%
[5]
  growth inhibition: 3.05%
[6]
  growth inhibition: -18.5%

## CCOP(=O)(OCC)/C(C#N)=C/c1cccc(OC)c1
[1]
  growth inhibition: 57.5%
[2]
  growth inhibition: 46.7%
[3]
  growth inhibition: 45.6%
[5]
  growth inhibition: 30.8%
[6]
  growth inhibition: 63%

## COc1c(O)cc2c(c1OC)-c1ccc(SC)c(=O)cc1C(NC(C)=O)CC2 (configuration not stated)
[1]
  growth inhibition: 10.4%
[2]
  growth inhibition: -9.4%
[3]
  growth inhibition: 4.95%
[5]
  growth inhibition: 1.95%
[6]
  growth inhibition: 23.9%

## CN(C)CC1C(O)C2CCN1CC2 (configuration not stated)
[1]
  growth inhibition: 3.95%
[2]
  growth inhibition: 9.3%
[3]
  growth inhibition: -3.1%
[5]
  growth inhibition: -5.5%
[6]
  growth inhibition: -1.85%

## CCCCCCCBr
[1]
  growth inhibition: -21.5%
[2]
  growth inhibition: 9%
[3]
  growth inhibition: 3.1%
[5]
  growth inhibition: -5.45%
[6]
  growth inhibition: 15.3%

## C=C1CCN2CC[C@@H](OC(=O)/C(C)=C\C)[C@@H]12
[1]
  growth inhibition: 1.65%
[2]
  growth inhibition: 1.3%
[3]
  growth inhibition: 7.1%
[5]
  growth inhibition: 12.9%
[6]
  growth inhibition: -22.1%

## O=[N+]([O-])c1cccc([As](=O)(O)c2ccc(O)c([N+](=O)[O-])c2)c1
[1]
  growth inhibition: 5.6%
[2]
  growth inhibition: 10.2%
[3]
  growth inhibition: 15.1%
[5]
  growth inhibition: 20.4%
[6]
  growth inhibition: 4.65%

## NC(=O)C(Cl)c1ccccc1 (configuration not stated)
[1]
  growth inhibition: -17.2%
[2]
  growth inhibition: -25.9%
[3]
  growth inhibition: -24.8%
[5]
  growth inhibition: -23.9%
[6]
  growth inhibition: -9.15%

## COc1cc2c(c(OC)c1OC)-c1ccc(SC)c(=O)cc1[C@@H](NC(C)=O)CC2
[1]
  growth inhibition: -12.4%
[2]
  growth inhibition: -16.9%
[3]
  growth inhibition: -19.1%
[5]
  growth inhibition: -27.4%
[6]
  growth inhibition: -7.3%

## O=C1C=CC(=O)N1CO
[1]
  growth inhibition: 23.2%
[2]
  growth inhibition: 19.2%
[3]
  growth inhibition: 9%
[5]
  growth inhibition: 26.9%
[6]
  growth inhibition: 9.25%

## CN=NNc1nc[nH]c1C(N)=O
[1]
  growth inhibition: 23.9%
[2]
  growth inhibition: 32.2%
[3]
  growth inhibition: 25.2%
[5]
  growth inhibition: 3.85%
[6]
  growth inhibition: 40.5%

## O=[N+]([O-])c1cccc2cccnc12
[1]
  growth inhibition: -11.4%
[2]
  growth inhibition: -13.8%
[3]
  growth inhibition: 6.75%
[5]
  growth inhibition: 0.4%
[6]
  growth inhibition: -1.75%

## Cc1ccc(C(=O)C(C)N)cc1C (configuration not stated)
[1]
  growth inhibition: -13.6%
[2]
  growth inhibition: -13%
[3]
  growth inhibition: -17.8%
[5]
  growth inhibition: 1.6%
[6]
  growth inhibition: 22.4%

## Cc1ccc(C)c(C(C)NC2=NCCO2)c1 (configuration not stated)
[1]
  growth inhibition: -3.95%
[2]
  growth inhibition: -7.95%
[3]
  growth inhibition: -11.7%
[5]
  growth inhibition: -9.9%
[6]
  growth inhibition: 19%

## O=C([CH-]C(=O)c1ccccc1)c1ccccc1.O=C([CH-]C(=O)c1ccccc1)c1ccccc1.[OH-].[OH-].[Ti+4]
[1]
  growth inhibition: 6.25%
[2]
  growth inhibition: -9.65%
[3]
  growth inhibition: -6.85%
[5]
  growth inhibition: 36.9%
[6]
  growth inhibition: 8.7%

## COc1ccc(C(CC(=O)O)CC(=O)c2ccc(N(CCCl)CCCl)cc2)cc1 (configuration not stated)
[1]
  growth inhibition: 54%
[2]
  growth inhibition: 22.7%
[3]
  growth inhibition: 24.8%
[5]
  growth inhibition: 87.3% (active)
[6]
  growth inhibition: 68.5%

## CCCCCCP(=O)(O)O.[Zn+2]
[1]
  growth inhibition: -33.9%
[2]
  growth inhibition: -21.8%
[3]
  growth inhibition: -9.65%
[5]
  growth inhibition: -35.1%
[6]
  growth inhibition: -8.75%

## [N-]=[N+]=NC(=O)Nc1ccccc1F
[1]
  growth inhibition: -6.4%
[2]
  growth inhibition: -1.1%
[3]
  growth inhibition: -14.6%
[5]
  growth inhibition: -19.6%
[6]
  growth inhibition: 16.1%

## O=C([CH-]C(=O)c1ccccc1)c1ccccc1.[CH2-]C.[CH2-]C.[Tl+3]
[1]
  growth inhibition: 52.3%
[2]
  growth inhibition: 35.6%
[3]
  growth inhibition: 37.2%
[5]
  growth inhibition: 60.1%
[6]
  growth inhibition: 55.1%

## [O-][Cl+3]([O-])([O-])[O-].[O]=[Ru]=[O].c1ccc(-c2ccccn2)nc1.c1ccc(-c2ccccn2)nc1
[1]
  growth inhibition: 21.9%
[2]
  growth inhibition: 20.9%
[3]
  growth inhibition: 22.4%
[5]
  growth inhibition: 13.7%
[6]
  growth inhibition: 27.4%

## CC[O-].CC[O-].O=C([CH-]C(=O)c1ccccc1)c1ccccc1.O=C([CH-]C(=O)c1ccccc1)c1ccccc1.[Ti+4]
[1]
  growth inhibition: 34.3%
[2]
  growth inhibition: 30.9%
[3]
  growth inhibition: 29.1%
[5]
  growth inhibition: 52.7%
[6]
  growth inhibition: 26.1%

## CC(Nc1c([N+](=O)[O-])ccc(C(=O)NCCN(C)C)c1[N+](=O)[O-])C(=O)Nc1ccc(N(CCCl)CCCl)cc1 (configuration not stated)
[1]
  growth inhibition: -34.6%
[2]
  growth inhibition: -9.75%
[3]
  growth inhibition: 0.75%
[5]
  growth inhibition: -8.05%
[6]
  growth inhibition: -7.75%
